Test results as given in PubChem BioAssay (Tox21).
“And” between values parts separate entries of the source, which are not always exact repeats. Equal entries are not always repeated. Inconclusive results are not listed. The source made the active and inactive calls. Unless noted, calls come from the whole dose curve; as a rule, active = well fitted curve in the direction sought with a large enough effect in the repeat runs; inconclusive = weak or mixed curves; inactive = no such curve, though single readings can be large; an effect the other way counts as inactive or inconclusive.

Experiments:
[1] = qHTS assay to identify small molecule agonists of H2AX (AID 1224845; active = well fitted activation curve with a large enough effect in the signal ratio in the repeat runs, not every such curve was filed as active; the % refers to the signal ratio)
Method in brief: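 Wild-type CHO-K1 cells plated overnight, then exposed 3 hr at 37C to compounds at 15 concentrations (0.76% DMSO). Lysed, then HTRF anti-pH2AX(S139)-cryptate/anti-H2AX-d2 detection after 24 hr at room temperature; emissions 665 and 620 nm.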

[2] = qHTS assay to identify small molecule antagonists of the estrogen related receptor (ERR) signaling pathway from Tox21 library (AID 1224848); note: nearly all actives have a fitted effect of over 50% in size
Method in brief: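 First, 2,000 ERR cells per well were plated and held 6 h at 37 C/5% CO2. Next, compounds in DMSO were pinned in and left 18 h at 37 C. Finally, ONE-Glo was added and luminescence read after 30 min at room temperature.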

[3] = qHTS assay to identify small molecule agonists of the estrogen related receptor (ERR) signaling pathway from Tox21 library (AID 1224849; calls by dose curve; note: nearly all actives have a fitted effect of over 15% in size); conditions: ERR reporter cell line, ONE-Glo luciferase, 18 h
Method in brief: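 Quantitative HTS in agonist format: NTP ERR cell line, compounds transferred in DMSO after 6 h plating, 18 h incubation at 37 C, ONE-Glo luminescence endpoint.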

[4] = qHTS RealTime-Glo MT Cell Viability Assay in HepG2 cells - 24 hour (AID 1224867); note: nearly all actives have a fitted effect of over 50% in size
Method in brief: (§1)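 Cell number in HepG2 cultures estimated from NanoLuc luminescence generated by metabolic reduction of a prosubstrate by living cells. The homogeneous, nonlytic format allowed repeated reads at 0, 8, 16, 24, 32 and 40 h of compound exposure.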

[5] = qHTS RealTime-Glo MT Cell Viability Assay in HEK293 cells - 32 hour (AID 1224868); note: top concentration of the series differs between compounds; nearly all actives have a fitted effect of over 50% in size
Method in brief: (§2)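 Homogeneous bioluminescent viability format in HEK293 cells (600 cells/well). Following 5 h at 37 C/5% CO2, 23 nL compound was pintooled; the signal was measured repeatedly during 40 h incubation.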

[6] = qHTS RealTime-Glo MT Cell Viability Assay in HepG2 cells - 40 hour (AID 1224870); note: nearly all actives have a fitted effect of over 50% in size
Method in brief: (§3)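 HepG2 cells mixed with RealTime-Glo MT reagents (NanoLuc plus cell-permeant prosubstrate) were seeded at 600 cells/well, incubated 5 h at 37 C/5% CO2, then pinned with compounds in DMSO; nonlytic luminescence tracked viability during 40 h treatment.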

[7] = A CellTox Green Cytotoxicity Assay to monitor cytotoxicity in HEK293 cells - 40 hour (AID 1224871); note: nearly all actives have a fitted effect of over 45% in size; note: potency is the fitted concentration of half-maximal effect
Method in brief: (§4)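 Dead-cell fluorescence measured kinetically: asymmetric cyanine dye, HEK293, 600 cells/well, 5 h settle, 23 nL cpd/DMSO, 37 C, reads 0–40 h every 8 h.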

[8] = qHTS RealTime-Glo MT Cell Viability Assay in HEK293 cells - 16 hour (AID 1224872)
Method in brief: as §2

[9] = qHTS RealTime-Glo MT Cell Viability Assay in HepG2 cells - 8 hour (AID 1224873); note: nearly all actives have a fitted effect of over 55% in size
Method in brief: as §3

[10] = qHTS RealTime-Glo MT Cell Viability Assay in HEK293 cells - 40 hour (AID 1224874); conditions: RealTime-Glo luminescence; max response: stronger effect = lower value; note: nearly all actives have a fitted effect of over 50% in size
Method in brief: (§5)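 600 HEK293 cells per well, dispensed already mixed with RealTime-Glo MT reagents. Compound dosing came 5 h later. The same wells were read for luminescence at 0, 8, 16, 24, 32 and 40 h of exposure at 37 C.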

[11] = A CellTox Green Cytotoxicity Assay to monitor cytotoxicity in HEK293 cells - 24 hour (AID 1224875); note: nearly all actives have a fitted effect of over 45% in size; note: potency is the fitted concentration of half-maximal effect
Method in brief: as §4

[12] = A CellTox Green Cytotoxicity Assay to monitor cytotoxicity in HepG2 cells - 16 hour (AID 1224876); note: nearly all actives have a fitted effect of over 45% in size; note: potency is the fitted concentration of half-maximal effect
Method in brief: (§6)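 First, HepG2 cells (600/well) mixed with reagent were plated; second, after 5 h at 37 C they received compounds via pintool; third, fluorescence was measured at 0 h through 40 h at 8 h intervals.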

[13] = qHTS RealTime-Glo MT Cell Viability Assay in HepG2 cells - 32 hour (AID 1224877); note: nearly all actives have a fitted effect of over 55% in size
Method in brief: as §1

[14] = A CellTox Green Cytotoxicity Assay to monitor cytotoxicity in HepG2 cells - 40 hour (AID 1224879); note: nearly all actives have a fitted effect of over 40% in size; note: potency is the fitted concentration of half-maximal effect
Method in brief: as §6

[15] = qHTS RealTime-Glo MT Cell Viability Assay in HEK293 cells - 0 hour (AID 1224880); note: top concentration of the series differs between compounds; nearly all actives have a fitted effect of over 45% in size
Method in brief: as §5

[16] = A CellTox Green Cytotoxicity Assay to monitor cytotoxicity in HEK293 cells - 32 hour (AID 1224881); note: nearly all actives have a fitted effect of over 40% in size
Method in brief: as §4

[17] = A CellTox Green Cytotoxicity Assay to monitor cytotoxicity in HEK293 cells - 0 hour (AID 1224869); note: nearly all actives have a fitted effect of over 50% in size; note: potency is the fitted concentration of half-maximal effect
Method in brief: as §4

[18] = A CellTox Green Cytotoxicity Assay to monitor cytotoxicity in HepG2 cells - 24 hour (AID 1224878); note: nearly all actives have a fitted effect of over 45% in size
Method in brief: as §6

[19] = qHTS assay to identify small molecule agonists of H2AX - cell viability counter screen (AID 1224847; calls by dose curve; note: nearly all actives have a fitted effect of over 30% in size; note: potency is the fitted concentration of half-maximal effect)
Method in brief: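 Compounds tested at 15 concentrations were incubated 3 hr at 37C with wild-type CHO-K1 cells; cellular ATP-based luminescence (CellTiter-Glo) indicated viability.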

[20] = qHTS assay to identify small molecule agonists of the hypoxia (HIF-1) signaling pathway (AID 1224846; active = well fitted activation curve with a large enough effect in the signal ratio in the repeat runs, not every such curve was filed as active; the % refers to the signal ratio)
Method in brief: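 Agonist mode reporter screen. ME-180 cells stably expressing bla under HRE control received test compounds in DMSO for 17 hrs (37C, 5% CO2), and beta-lactamase activity was then detected with the CCF4-AM FRET substrate.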
% is set by controls: 0 for no effect and ±100 for the full control effect.

Cc1cccc(C)c1NC1=NCCCS1
inactive: Potency [1] | Potency [2] | activity change, positive = activation ([3]; at 42.5 µM (top of the series)) 4.81% | Potency [4] | Potency [5] | Potency [6] | Potency [7] | Potency [8] | Potency [9] | max response [10] 0.136% | Potency [11] | Potency [12] | Potency [13] | Potency [14] | outcome [15] | Potency [16]

CN[C@@H](C)[C@H](O)c1ccccc1
inactive: Potency [1] | Potency [4] | Potency [5] | Potency [17] | Potency [6] | Potency [7] | Potency [8] | Potency [9] | max response [10] 1.2% | Potency [12] | Potency [13] | Potency [18] | Potency [14] | outcome [15]

CCC1(CCC(C)C)C(=O)NC(=O)NC1=O
inactive: Potency [1] | Potency [4] | Potency [5] | Potency [17] | Potency [6] | Potency [7] | Potency [8] | Potency [9] | Potency [11] | Potency [12] | Potency [13] | Potency [18] | Potency [14] | outcome [15] | Potency [16]

O=C(Cc1ccccc1)OCCc1ccccc1
inactive: Potency [1] | Potency [2] | activity change, positive = activation ([3]; at 92.4 µM (top of the series)) -0.535% | Potency [5] | Potency [17] | Potency [6] | Potency [7] | Potency [8] | Potency [9] | max response [10] 2.91% | Potency [11] | Potency [12] | Potency [13] | Potency [14] | outcome [15] | Potency [16]

CCC1(C2=NCCN2)Cc2ccccc2O1 (stereo unspecified)
inactive: Potency [1] | Potency [2] | activity change, positive = activation ([3]; at 42.5 µM (top of the series)) 5.71% | Potency [4] | Potency [5] | Potency [6] | Potency [7] | Potency [8] | Potency [9] | max response [10] 7.14% | Potency [11] | Potency [12] | Potency [13] | Potency [18] | Potency [14] | outcome [15] | Potency [16]

CN(C)N
active: Potency [12] 54.9 µM
inactive: Potency [1] | Potency [5] | Potency [17] | Potency [6] | Potency [8] | Potency [9] | max response [10] 6.16% | Potency [13] | outcome [15]

Nc1ccc2c(c1)Cc1ccccc1-2
active: activity change, positive = activation ([3]; at 92.4 µM (top of the series)) -8.59%
inactive: Potency [19] | Potency [2] | Potency [4] | Potency [17] | Potency [6] | Potency [7] | Potency [9] | Potency [11] | Potency [12] | Potency [13] | Potency [18] | Potency [14] | outcome [15] | Potency [16]

CC[N+]1(C)CCCC(OC(=O)C(O)(c2ccccc2)c2ccccc2)C1 (stereo unspecified)
inactive: Potency [1] | Potency [2] | activity change, positive = activation ([3]; at 42.5 µM (top of the series)) 6.13% | Potency [4] | Potency [6] | Potency [7] | Potency [8] | max response [10] 1.3% | Potency [11] | Potency [12] | Potency [13] | Potency [18] | Potency [14] | outcome [15]

COc1ccc(C(=O)c2c(C)n(CCN3CCOCC3)c3ccccc23)cc1
inactive: outcome [20] | Potency [19] | activity change, positive = activation ([3]; at 42.5 µM (top of the series)) -28.1% | Potency [4] | Potency [17] | Potency [6] | Potency [7] | Potency [8] | Potency [9] | Potency [11] | Potency [13] | outcome [15] | Potency [16]

C#C[C@]1(O)CC[C@H]2[C@@H]3CCC4=CC(=O)CCC4=C3C=C[C@@]21CC
inactive: outcome [20] | Potency [17] | Potency [6] | Potency [7] | Potency [9] | Potency [12] | Potency [13] | Potency [18] | Potency [14] | outcome [15] | Potency [16]
active: Potency [19] 34.8 µM

C[C@]12C=CC3=C4CCC(=O)C=C4CC[C@H]3[C@@H]1CC[C@@H]2O
inactive: outcome [20] | Potency [4] | Potency [5] | Potency [17] | Potency [6] | Potency [7] | Potency [8] | Potency [11] | Potency [12] | Potency [13] | Potency [18] | Potency [14] | outcome [15] | Potency [16]
active: Potency [19] 89.2 µM and 75.9 µM

CN1C[C@H](C(=O)N[C@]2(C)O[C@@]3(O)[C@@H]4CCCN4C(=O)[C@H](Cc4ccccc4)N3C2=O)C=C2c3cccc4[nH]cc(c34)C[C@H]21
inactive: Potency [19] | Potency [17] | Potency [7] | Potency [8] | Potency [11] | Potency [12] | Potency [18] | Potency [14] | outcome [15] | Potency [16]

C[C@H](N)[C@H](O)c1ccc(O)c(O)c1
inactive: Potency [19] | Potency [2] | Potency [4] | Potency [5] | Potency [6] | Potency [8] | Potency [9] | max response [10] -2.61% | Potency [13] | outcome [15]
active: Potency [17] 16.9 µM | Potency [7] 10.7 µM | Potency [11] 19 µM | Potency [12] 23.9 µM | Potency [14] 23.9 µM

Cc1ncc(C[n+]2csc(CCO)c2C)c(N)n1
inactive: Potency [1] | Potency [4] | Potency [17] | Potency [6] | Potency [7] | Potency [8] | Potency [9] | max response [10] -4.98% | Potency [11] | Potency [12] | Potency [13] | Potency [18] | Potency [14] | outcome [15] | Potency [16]

N#CC(C#N)=Cc1ccc(O)c(O)c1
inactive: Potency [19] | Potency [4] | Potency [5] | Potency [17] | Potency [6] | Potency [7] | Potency [8] | Potency [9] | Potency [11] | Potency [12] | Potency [13] | Potency [18] | Potency [14] | Potency [16]
